Consider 30 molecules from PubChem BioAssay AID743361 (Molecular Libraries Program, Specialized Chemistry Center, …, 2014).

Calls of active or inactive are those of the source. No rule for the calls is given here.

As a reminder, the IC50 is the midpoint of a concentration-inhibition curve.

The assay is described as follows: cell-free Rh123 fluorescence quenching read-out – biochemical, dry powder samples, uHTS hits, counter-screen for mtPTP inhibitor project, dose response (AID 743361). As to conditions: Rhodamine 123 fluorescence quenching counterscreen. Background: The purpose of a counterscreen is to sort out artefacts and off-target activity.
As for `O=C(Nc1ccc(Br)cc1)c1cc(C2CC2)on1`, the IC50 is > 100 µM (inactive).

As to `O=C(Nc1cccc(F)c1)c1cc(-c2cccc(O)c2)on1`, the IC50 is > 100 µM (inactive).

For the molecule `O=C(Nc1cc(Cl)cc(Cl)c1)c1cc(-c2cccc(O)c2)on1`, the IC50 was > 100 µM (inactive).

On to `COc1ccc(Cl)c(C(=O)Nc2ccc(CCN3CCOCC3)cc2)c1`, for which the IC50 is > 100 µM (inactive).

As to `COc1ccc(Cl)c(C(=O)Nc2ccc(CCN3CCN(C)CC3)cc2)c1`, the IC50 is > 100 µM (inactive).

`CC1(C)CCN(CCCC(=O)c2ccc(Br)cc2)CC1`: the IC50 was > 100 µM (inactive).

For `COc1ccc(NC(=O)c2cc(Cl)cc(Cl)c2OC)cc1`, the IC50 is > 100 µM (inactive).

`COc1ccc(Cl)cc1C(=O)Nc1ccc(CN2CCCCC2)cc1`: the IC50 was > 100 µM (inactive).

For the molecule `CN1CCN(c2ccc(NC(=O)c3ccc(OCc4ccccc4)cc3)cc2)CC1`, the IC50 was > 100 µM (inactive).

As to `O=C(Nc1ccc(Cl)cc1)c1cc(-c2cccc(O)c2)on1`, the IC50 was > 100 µM (inactive).

For the molecule `COc1ccc(Cl)cc1C(=O)Nc1ccccc1`, the IC50 is > 100 µM (inactive).

Turning to `CN1CCN(Cc2ccc(NS(=O)(=O)c3cccc(Cl)c3)cc2)CC1`, the IC50 was > 100 µM (inactive).

In the case of `CCCc1cc(C(=O)Nc2c(F)cc(F)cc2Br)no1`, the IC50 is > 100 µM (inactive).

Turning to `O=S(=O)(Nc1ccc(CN2CCCCC2)cc1)c1cc(Cl)cc(Cl)c1`, the IC50 is > 100 µM (inactive).

Turning to `COc1c(Cl)cccc1NC(=O)c1cc(-c2cccc(O)c2)on1`, the IC50 was > 100 µM (inactive).

As for `COc1ccc(/C=C/C(=O)Nc2cccc(Cl)c2)cc1O`, the IC50 is > 100 µM (inactive).

As to `O=C(Nc1cc(Cl)ccc1F)c1cc(-c2cccc(O)c2)on1`, the IC50 was > 100 µM (inactive).

Take `COc1ccc(Cl)c(C(=O)Nc2cccc(CN3CCN(C(=O)OC(C)(C)C)CC3)c2)c1`: the IC50 was > 100 µM (inactive).

In the case of `COc1ccc(Cl)cc1C(=O)Nc1ccc(N2CCN(C)CC2)cc1`, the IC50 was > 100 µM (inactive).

As to `O=S(=O)(Nc1ccc(CCN2CCCCC2)cc1)c1ccc(F)c(Cl)c1`, the IC50 is > 100 µM (inactive).

Regarding `COc1ccccc1C(=O)Nc1ccc(CN2CCCCC2)cc1`, the IC50 was > 100 µM (inactive).

`COc1ccc(Cl)cc1C(=O)Nc1ccc(N(C)C)cc1`: the IC50 is > 100 µM (inactive).

With `Cc1ccc(Cl)cc1NC(=O)c1cc(-c2cccc(O)c2)on1`, the IC50 was > 100 µM (inactive).

For `COc1ccc(Cl)cc1S(=O)(=O)Nc1ccc(CN2CCN(C)CC2)cc1`, the IC50 was > 100 µM (inactive).

For the molecule `CN1CCN(c2ccc(NS(=O)(=O)c3cccc(Cl)c3)cc2)CC1`, the IC50 was > 100 µM (inactive).

Turning to `Cc1cc(NC(=O)c2cc(-c3ccc(F)cc3)on2)no1`, the IC50 was > 100 µM (inactive).

As for `CC(C)C1CCN(CCCC(=O)c2ccc(Br)cc2)CC1`, the 50% inhibitory concentration (IC50) is 64.6 µM (active).

Consider `CN1CCN(Cc2ccc(NS(=O)(=O)c3ccc(F)c(Cl)c3)cc2)CC1`, for which the IC50 is > 100 µM (inactive).

`C[C@@H]1CCC[C@H](C)N1CCCC(=O)c1ccc(Br)cc1`: the IC50 was > 100 µM (inactive).

As to `COc1ccc(Cl)cc1C(=O)Nc1cccc(CN2CCN(C(=O)OC(C)(C)C)CC2)c1`, the IC50 is 73.5 µM (active).
